Key:
Details in all cases: treatment time: 24 h
A549-ACTB-RAB5A [1] = assay: phenotypically active (imaging signature differs from DMSO and reproducible) at any of 0.3-9 uM (binary (1 = active, 0 = inactive)); higher = active
How it was run: (§1)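 Phenotypic activity depended on meeting both a deviation and a reproducibility criterion. The fifteen gene-edited A549, HepG2 and WPMY1 reporter lines were treated at 0.3, 1, 3 or 9 µM for 24 h, four wells each, then imaged live with features normalised to solvent control wells. Deviation required ≥3 of 4 wells past the 95th percentile of control Euclidean distances, and reproducibility a median replicate Pearson correlation above the 95th percentile of non-replicates.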

A549-CANX-COX4 = assay: as above
How it was run: as §1

A549-GM130-SQSTM1 [2] = assay: as above
How it was run: as §1

A549-TP53BP1-CLTA = assay: as above
How it was run: as §1

A549-TUBA1B-RELA [3] = assay: as above
How it was run: as §1

HepG2-ACTB-RAB5A = assay: as above
How it was run: as §1

HepG2-CANX-COX4 [4] = assay: as above
How it was run: as §1

HepG2-GM130-SQSTM1 = assay: as above
How it was run: as §1

HepG2-TP53BP1-CLTA = assay: as above
How it was run: as §1

HepG2-TUBA1B-RELA = assay: as above
How it was run: as §1

WPMY1-ACTB-RAB5A [5] = assay: as above
How it was run: as §1

WPMY1-CANX-COX4 = assay: as above
How it was run: as §1

WPMY1-GM130-SQSTM1 = assay: as above
How it was run: as §1

WPMY1-TP53BP1-CLTA = assay: as above
How it was run: as §1

WPMY1-TUBA1B-RELA = assay: as above
How it was run: as §1

A549-ACTB-RAB5A [6] = assay: lowest phenotypically active concentration; higher = less potent
How it was run: as §1

A549-GM130-SQSTM1 [7] = assay: as above
How it was run: as §1

A549-TUBA1B-RELA [8] = assay: as above
How it was run: as §1

HepG2-CANX-COX4 [9] = assay: as above
How it was run: as §1

WPMY1-ACTB-RAB5A [10] = assay: as above
How it was run: as §1

Row | Compound | phenotypically active (A549-ACTB-RAB5A [1]) | phenotypically active (A549-CANX-COX4) | phenotypically active (A549-GM130-SQSTM1 [2]) | phenotypically active (A549-TP53BP1-CLTA) | phenotypically active (A549-TUBA1B-RELA [3]) | phenotypically active (HepG2-ACTB-RAB5A) | phenotypically active (HepG2-CANX-COX4 [4]) | phenotypically active (HepG2-GM130-SQSTM1) | phenotypically active (HepG2-TP53BP1-CLTA) | phenotypically active (HepG2-TUBA1B-RELA) | phenotypically active (WPMY1-ACTB-RAB5A [5]) | phenotypically active (WPMY1-CANX-COX4) | phenotypically active (WPMY1-GM130-SQSTM1) | phenotypically active (WPMY1-TP53BP1-CLTA) | phenotypically active (WPMY1-TUBA1B-RELA) | lowest phenotypically active concentration (A549-ACTB-RAB5A [6]) | lowest phenotypically active concentration (A549-GM130-SQSTM1 [7]) | lowest phenotypically active concentration (A549-TUBA1B-RELA [8]) | lowest phenotypically active concentration (HepG2-CANX-COX4 [9]) | lowest phenotypically active concentration (WPMY1-ACTB-RAB5A [10])
1 | C[C@@H]1CN([C@H]2CC[C@](C#N)(c3ccc(F)cc3)CC2)CC[C@]1(C(=O)O)c1ccccc1 [levocabastine] | 0 (inactive) | 0 (inactive) | 0 (inactive) | 0 (inactive) | 0 (inactive) | 0 (inactive) | 0 (inactive) | 0 (inactive) | 0 (inactive) | 0 (inactive) | 0 (inactive) | 0 (inactive) | 0 (inactive) | 0 (inactive) | 0 (inactive) |  |  |  |  | 
2 | C[C@@H]1O[C@H](C[N+](C)(C)C)C[C@H]1O [(+)-Muscarine iodide] | 0 (inactive) | 0 (inactive) | 0 (inactive) | 0 (inactive) | 0 (inactive) | 0 (inactive) | 0 (inactive) | 0 (inactive) | 0 (inactive) | 0 (inactive) | 0 (inactive) | 0 (inactive) | 0 (inactive) | 0 (inactive) | 0 (inactive) |  |  |  |  | 
3 | C=C1[C@@H](C)[C@H]2[C@H](Cc3ccccc3)NC(=O)[C@]23OC(=O)C=C[C@H](O)CCC[C@@H](C)CC=C[C@H]3[C@@H]1O [Cytochalasin B] | 1 (active) | 1 (active) | 1 (active) | 1 (active) | 1 (active) | 1 (active) | 1 (active) | 1 (active) | 1 (active) | 1 (active) | 1 (active) | 1 (active) | 1 (active) | 1 (active) | 1 (active) | ≤ 0.3 µM | 1 µM | 1 µM | 1 µM | 1 µM
4 | CNC(=O)Oc1ccc2c(c1)[C@]1(C)CCN(C)O[C@@H]1N2C [Geneserine] | 0 (inactive) | 0 (inactive) | 0 (inactive) | 0 (inactive) | 0 (inactive) | 0 (inactive) | 0 (inactive) | 0 (inactive) | 0 (inactive) | 0 (inactive) | 0 (inactive) | 0 (inactive) | 0 (inactive) | 0 (inactive) | 0 (inactive) |  |  |  |  | 
5 | CC1=C(O)C(=O)[C@@H]2O[C@@H]2C1=O [(-)-Terreic acid] | 0 (inactive) | 0 (inactive) | 0 (inactive) | 0 (inactive) | 0 (inactive) | 0 (inactive) | 0 (inactive) | 0 (inactive) | 0 (inactive) | 0 (inactive) | 0 (inactive) | 0 (inactive) | 0 (inactive) | 0 (inactive) | 0 (inactive) |  |  |  |  | 
